For assay [1], the system named is TRPC4 beta (transient receptor potential cation channel C4), mouse. As to the kind of experiment: TRPC4 cation channel opening, retest – cell-based, Fluo4 calcium, HEK293 TRPC4beta/mu-opioid, duplicates, 10 µM, confirmation (AID 2426;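 active = fluorescence ratio normalized to control raised more than 50% in primary screen plus both repeat runs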;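 as to activation: percent rise of integrated ratio over buffer wells lacking compound which define 0%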). To be noted: Fluo4 calcium fluorescence, at 10 µM; active compounds read high.
In assay [2] the test system is transient receptor potential cation channel C4 beta (TRPC4), mouse. In words: TRPC4 cation channel opening, second retest – cell-based, second round, Fluo4, HEK293 TRPC4beta/mu-opioid, 1 µM, confirmation (AID 2461;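 active = primary screen active and over 50% activation in each of two duplicate runs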). The conditions noted are these: Fluo4 calcium fluorescence, at 1 µM; active compounds read high.
For assay [3], the system named is TRPC4 (transient receptor potential cation channel C4 beta), mouse. As to the kind of experiment: potentiation of DAMGO EC20 TRPC4 response – cell-based, second round, Fluo-4, HEK293 TRPC4beta/mu-opioid, 1 µM, confirmation (AID 2554). To be noted: DAMGO EC20, Fluo-4 calcium flux, at 1 µM; active compounds read high.
Assay [4] relates to TRPC4 beta (transient receptor potential cation channel C4), mouse. In words: potentiation of DAMGO EC20 TRPC4 response – cell-based, Fluo-4, HEK293 TRPC4beta/mu-opioid, confirmation (AID 2555;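 active = primary screen hit whose calcium fluorescence ratio, in both repeats, exceeds the weak agonist control mean by 3 SD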). To be noted: DAMGO EC20, Fluo-4 calcium flux, at 10 µM; active compounds read high.
The target of assay [5] is Short transient receptor potential channel 4 (Mus musculus) (UniProt Q9QUQ5). In words: blockers of DAMGO-evoked TRPC4 calcium flux – cell-based, Fluo4, HEK293 TRPC4beta/mu-opioid, confirmation (AID 2636;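 active = calcium signal cut by more than 3 SD below the full-agonist control yet still positive, in both repeats and the earlier primary screen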). The conditions noted are these: at 10 µM; active compounds read high.
For assay [6] the target is unchanged. As to the kind of experiment: blockers of DAMGO-evoked TRPC4 calcium flux – cell-based, second round, Fluo4, HEK293 TRPC4beta/mu-opioid, 1 µM, confirmation (AID 2637;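 active = calcium signal ratio cut to more than 3 SD under the fully stimulated control mean yet still positive, in both repeats and the primary screen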;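 as to inhibition: percent of integrated ratio relative to wells lacking test compound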). The conditions noted are these: at 1 µM; active compounds read high.
The target is the same in assay [7]. In words: potentiation of DAMGO-evoked TRPC4 calcium signal – cell-based, HEK293 TRPC4/mu-opioid, Fluo-4 calcium, EC20 DAMGO, dose response (AID 434941;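 active = earlier screen potentiator hit that boosts the TRPC4 ion channel at some dose, with a dose response; inactive = no potentiation, no dose response, or not a prior hit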;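 also: calcium entry triggered by an EC20 dose of DAMGO at the co-expressed mu-opioid receptor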).
In assay [8] the target is Short transient receptor potential channel 6 (Mus musculus) (UniProt Q61143). In words: TRPC6 blockade by TRPC4 inhibitor hits – cell-based, HEK293, membrane potential dye, duplicate, selectivity assay for TRPC4 inhibitor project, confirmation (AID 434948;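 active = active in primary screen and both duplicates, each dropping signal beyond three positive-control SD with fluorescence still positive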). The conditions noted are these: HEK293 TRPC6, membrane potential dye fluorescence, at 10 µM, stimulated with maximal-effect acetylcholine; active compounds read high.

The target is the same in assay [9]. In words: TRPC6 opening by TRPC4 activator hits – cell-based, HEK293, membrane potential dye, duplicate, selectivity assay for TRPC4 activator project, confirmation (AID 434950;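 active = membrane potential signal rise above negative control mean plus 3 SD in both duplicates, also active in the earlier TRPC4 screen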;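 as to activation: 0% = buffer only wells and 100% = acetylcholine maximal-effect wells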). The conditions noted are these: HEK293 TRPC6, membrane potential fluorescence, at 10 µM; activation: active compounds read high; outcome: activation.
Assay [10] shares this target. As to the kind of experiment: positive modulators of mouse TRPC6 channel – HEK293 cells, membrane potential dye, duplicate, selectivity assay for TRPC4 potentiator project, confirmation (AID 434952;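 active = compound raising the membrane signal above positive-control mean plus 3 SD in both repeats, and a primary screen hit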). The conditions noted are these: HEK293 TRPC6, membrane potential dye fluorescence, at 10 µM, maximal acetylcholine added after compound; active compounds read high.
Assay [11] addresses Short transient receptor potential channel 4 (Mus musculus) (UniProt Q9QUQ5). In words: calcium flux activators in TRPC4/5HT1a cells, counter-screen for TRPC4 activator project, cell-based, second counter screen, HEK293 TRPC4/5HT1a, Fluo-4 (AID 434977;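 active = calcium signal rise above buffer-control mean plus 5 SD in both duplicates, and also a hit in the primary screen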;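 as to activation: plate controls were assay buffer for no effect and maximal serotonin response for full effect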). To be noted: Fluo-4 calcium flux, at 10 µM; active compounds read high.
Assay [12] can be described thus: serotonin-gated TRPC4 signal block – cell-based, second counter screen, HEK293 TRPC4/5HT1a, Fluo-4, counter-screen for TRPC4 inhibitor project, confirmation (AID 434978;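 active = primary screen active whose calcium signal fell more than 3 SD beyond the full-serotonin control mean in both duplicate plates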;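 as to outcome: serotonin given first at submaximal then at maximal dose after compound preincubation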). To be noted: Fluo-4 calcium flux, at 10 µM, serotonin added to trigger calcium flux; active compounds read high.
For assay [13], the system named is TRPC4 (mouse), co-expressed with 5HT1a in HEK293. In words: enhancement of serotonin-evoked TRPC4 response – cell-based, second counter screen, HEK293 TRPC4/5HT1a, Fluo-4, counter-screen for TRPC4 potentiator project, confirmation (AID 434979;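 active = signal rise over 3 SD above mean of control wells given weak agonist, in both repeats and first screen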). The conditions noted are these: Fluo-4 calcium flux, at 10 µM, serotonin added at its EC20 dose; active compounds read high.
Assay [14] is described as follows: nonspecific calcium rise without TRPC4 – cell-based, HEK293 mu-opioid receptor line, counter-screen for TRPC4 activator project, confirmation (AID 449723;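 active = hit in primary screen, with calcium signal over 5 SD above buffer well mean in both duplicates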;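 also: counter screen cells carry the mu-opioid receptor alone and lack TRPC4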). To be noted: HEK293 mu-opioid cells, Fluo-4 calcium fluorescence, at 10 µM; active compounds read high.
Assay [15] in a line: nonspecific potentiation of DAMGO calcium response – cell-based, HEK293 mu-opioid receptor line, counter-screen for TRPC4 allosteric potentiator project, confirmation (AID 449724;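 active = calcium signal rise more than 3 SD above the low-dose agonist control mean, in both duplicate plates and the primary screen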;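 also: HEK293 cells carrying mu-opioid receptor only with no TRPC4 channel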). The conditions noted are these: HEK293 mu-opioid receptor cells, Fluo-4 calcium flux, at 10 µM, compound added before EC20 DAMGO stimulus; active compounds read high.

For part of these data: Measured potencies and affinities stand elsewhere. Active and inactive are the calls of the source.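 The calls were made as follows, unless noted: active = primary screen hit whose fluorescence ratio, in both repeats, exceeds the weak agonist control mean by 3 SD; inactive = the rest.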

Short transient receptor potential channel 4 (Mus musculus), sequence (Q9QUQ5 whole entry, looked up): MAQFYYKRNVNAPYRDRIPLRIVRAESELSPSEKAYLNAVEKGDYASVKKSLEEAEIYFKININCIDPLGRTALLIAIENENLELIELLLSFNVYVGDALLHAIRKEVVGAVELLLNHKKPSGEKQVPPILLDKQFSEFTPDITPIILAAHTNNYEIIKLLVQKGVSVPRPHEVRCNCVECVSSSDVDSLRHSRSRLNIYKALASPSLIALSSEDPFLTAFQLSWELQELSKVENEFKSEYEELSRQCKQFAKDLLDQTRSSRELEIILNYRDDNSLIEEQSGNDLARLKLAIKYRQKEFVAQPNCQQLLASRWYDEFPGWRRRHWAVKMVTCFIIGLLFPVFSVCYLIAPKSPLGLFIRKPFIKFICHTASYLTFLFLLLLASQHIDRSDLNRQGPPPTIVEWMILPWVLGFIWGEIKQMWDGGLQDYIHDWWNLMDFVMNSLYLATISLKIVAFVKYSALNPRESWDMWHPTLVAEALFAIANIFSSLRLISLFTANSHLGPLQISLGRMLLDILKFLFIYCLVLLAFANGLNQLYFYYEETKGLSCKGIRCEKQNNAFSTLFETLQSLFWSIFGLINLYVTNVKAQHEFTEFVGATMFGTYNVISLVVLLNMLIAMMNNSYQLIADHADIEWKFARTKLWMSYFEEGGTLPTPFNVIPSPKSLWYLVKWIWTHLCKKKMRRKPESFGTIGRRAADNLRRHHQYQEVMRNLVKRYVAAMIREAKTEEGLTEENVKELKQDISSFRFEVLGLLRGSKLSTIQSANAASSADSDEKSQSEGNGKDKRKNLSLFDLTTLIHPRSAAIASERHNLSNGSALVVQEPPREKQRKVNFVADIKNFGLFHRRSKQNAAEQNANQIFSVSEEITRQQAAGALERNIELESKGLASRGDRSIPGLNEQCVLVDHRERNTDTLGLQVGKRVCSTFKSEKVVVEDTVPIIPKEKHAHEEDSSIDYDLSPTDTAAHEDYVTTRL
Short transient receptor potential channel 6 (Mus musculus), sequence (Q61143 whole entry, looked up): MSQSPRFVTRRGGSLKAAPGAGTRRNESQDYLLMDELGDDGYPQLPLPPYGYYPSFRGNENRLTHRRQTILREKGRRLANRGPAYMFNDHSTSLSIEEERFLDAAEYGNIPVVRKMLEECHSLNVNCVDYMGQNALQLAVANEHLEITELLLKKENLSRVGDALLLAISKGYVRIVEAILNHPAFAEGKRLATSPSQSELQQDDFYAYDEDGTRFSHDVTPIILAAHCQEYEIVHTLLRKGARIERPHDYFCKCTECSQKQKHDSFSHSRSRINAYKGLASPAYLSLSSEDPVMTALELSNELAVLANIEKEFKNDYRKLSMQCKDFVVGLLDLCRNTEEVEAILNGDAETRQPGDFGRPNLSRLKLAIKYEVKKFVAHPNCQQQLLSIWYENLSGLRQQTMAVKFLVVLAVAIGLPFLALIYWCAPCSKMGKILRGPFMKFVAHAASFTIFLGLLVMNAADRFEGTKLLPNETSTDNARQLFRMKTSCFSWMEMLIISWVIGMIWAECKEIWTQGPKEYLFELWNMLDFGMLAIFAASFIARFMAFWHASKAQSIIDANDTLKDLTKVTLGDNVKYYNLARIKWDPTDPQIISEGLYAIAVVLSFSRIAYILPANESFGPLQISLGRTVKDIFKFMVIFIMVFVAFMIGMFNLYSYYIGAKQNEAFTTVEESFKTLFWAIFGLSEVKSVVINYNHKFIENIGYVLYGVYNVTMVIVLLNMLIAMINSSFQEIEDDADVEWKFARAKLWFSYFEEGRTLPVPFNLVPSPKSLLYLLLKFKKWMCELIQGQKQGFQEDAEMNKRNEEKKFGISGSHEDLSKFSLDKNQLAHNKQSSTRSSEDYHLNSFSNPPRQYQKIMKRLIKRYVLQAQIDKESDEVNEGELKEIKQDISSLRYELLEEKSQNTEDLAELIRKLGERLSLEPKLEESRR

On to `COc1cccc(-c2nn(-c3ccccc3)cc2CN(C)C(C)c2ccncn2)c1` (stereo not given), for which the result in assay [1], in assay [2], in assay [3], in assay [4], in assay [6] and in assay [7] was inactive. Moreover, the compound was classed as inactive in assay [8], in assay [10], in assay [11], in assay [12], in assay [13] and in assay [14]. In assay [15], the outcome was inactive. For the same compound, the inhibition in assay [5] was 93% (active). The activation in assay [9] was 41% (active).
As for `CCOC(=O)C1(CC2CC2)CCN(Cc2ccc(O)c(Cl)c2)CC1`, the outcome in [1], in [2], in assay [3], in assay [4], in [7] and in assay [8] was inactive. Besides, the result in assay [10], in assay [11], in assay [12], in assay [13], in assay [14] and in assay [15] was inactive. Also, the inhibition in assay [5] is 97% (active); in assay [6], 63% (active). In assay [9], the activation is 82% (active).
In the case of `CCOC(=O)C1(CCc2ccccc2)CCN(Cc2ccc(O)cc2)CC1`, the outcome in assay [1], in assay [2], in assay [3], in assay [4], in assay [6] and in assay [7] was inactive. Also, the result in assay [8], in assay [10], in [11], in [12], in [13] and in assay [14] was inactive. Further, the outcome in [15] was inactive. In assay [5], the inhibition is 88% (active). In assay [9], the activation was 69% (active).
For the compound `COc1ccccc1NS(=O)(=O)c1cccc(C(=O)NC2CCN(Cc3ccccc3)CC2)c1`, the activation in [1] is 90% (active); in assay [9] it was 38.5% (active). The result in assay [2], in assay [3], in assay [4], in assay [5], in assay [7] and in [8] was inactive. Also, the outcome in assay [10], in assay [11], in assay [12], in assay [13], in [14] and in assay [15] was inactive. The inhibition in assay [6] is 72% (active).
For the compound `CN(C)/C=C1\C(=O)N(c2ccc([N+](=O)[O-])cc2)N=C1c1ccccc1`, the activation in assay [1] is 76% (active); in [11] it was 68.6% (active). Further, the result in [2], in [3], in assay [4], in assay [6], in assay [7] and in assay [8] was inactive. The compound was called inactive in assay [9], in [10], in [13], in assay [14] and in assay [15]. Further, the results for the inhibition in [5] and in [12] were 85% (active) and -1.74% (active), respectively.
`CC(=O)Nc1ccc(C2(c3ccc(NC(C)=O)cc3)C(=O)Nc3ccccc32)cc1`: the outcome in assay [1], in [2], in assay [3], in assay [4], in assay [7] and in assay [8] was inactive. The result in assay [10], in [11], in assay [12], in assay [13], in assay [14] and in assay [15] was inactive. For the same compound, the inhibition in assay [5] is 83% (active); in [6], 61% (active). For the same compound, in assay [9], the activation was 30% (active).
For the compound `CCn1cc(CN2CCC(n3nccc3NC(=O)CCCc3ccccc3)CC2)cn1`, the outcome in assay [1], in [2], in assay [3], in assay [4], in assay [7] and in assay [8] was inactive. The outcome in assay [10], in assay [11], in assay [12], in assay [13], in [14] and in assay [15] was inactive. The inhibition in assay [5] is 95% (active); in assay [6], 58% (active). Moreover, the activation in assay [9] was 36% (active).
As to `CN(C)C(CNC(=O)c1ccc(C(F)(F)F)cc1)c1ccco1` (stereo not given), the activation was 55% (active) in assay [1] and 28.5% (active) in assay [9]. For the same compound, the outcome in assay [2], in assay [3], in assay [4], in [7], in [8] and in assay [10] was inactive. Further, the outcome in assay [11], in [12], in assay [13], in [14] and in assay [15] was inactive. The figures for the inhibition in assay [5] and in assay [6] were 96% (active) and 92% (active), respectively.
Regarding `O=C(NCc1ccccc1)C1=C[C@H](c2ccc3c(c2)OCO3)C[C@H](OCc2ccc(CO)cc2)O1`, the activation was 142% (active) in assay [1] and 115% (active) in [11]. In addition, the outcome in assay [2], in assay [3], in [4], in assay [5], in assay [6] and in [7] was inactive. The call in assay [8], in assay [9], in [10], in [13], in assay [14] and in assay [15] was inactive. Further, in assay [12], the inhibition was 18.1% (active).
Consider `COc1ccc(Cl)cc1NC(=O)CNCC(c1ccccc1)N(C)C` (stereo not given), for which the result in assay [1], in [2], in [3], in assay [4], in [7] and in assay [8] was inactive. Further, the result in [10], in assay [11], in [12], in [13], in assay [14] and in [15] was inactive. Moreover, the inhibition is 100% (active) in assay [5] and 60% (active) in assay [6]. For the same compound, the activation in assay [9] is 52.5% (active).
Regarding `CCc1ccc(C(CNc2nc(C(F)(F)F)nc3ccccc23)N(C)C)cc1` (stereo not given), the result in assay [1], in [2], in [3], in [4], in assay [5] and in assay [6] was inactive. Moreover, the outcome in assay [7], in assay [8], in assay [9], in assay [10], in assay [11] and in assay [12] was inactive. For the same compound, the outcome in assay [13], in assay [14] and in [15] was inactive.

The record behind these values is PubChem BioAssay.
